# Screening results (PubChem BioAssay)
# CCHF vOTU inh: CCHFV vOTU protease inhibition; Pep-AMC fluorescence; inhibition, % at 11.5 µM; hit rate 0.55% among 370,000; AID 651958; in the data active means inhibition above about 30%; further: 0% = vehicle wells with enzyme and 100% = no enzyme wells
# RecA intein inh: Mtb RecA intein splicing inhibition. hit rate 0.75% among 290,000. P9WHJ3. inhibition, % (no concentration beside the values). cell-free RecA intein splicing, fluorescence; in the data active means inhibition above about 30%; inconclusive means no clear call, values can overlap the other calls;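 further: 0% = vehicle wells and 100% = reference inhibitor control wells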
# Target sequence (P9WHJ3 whole entry, looked up): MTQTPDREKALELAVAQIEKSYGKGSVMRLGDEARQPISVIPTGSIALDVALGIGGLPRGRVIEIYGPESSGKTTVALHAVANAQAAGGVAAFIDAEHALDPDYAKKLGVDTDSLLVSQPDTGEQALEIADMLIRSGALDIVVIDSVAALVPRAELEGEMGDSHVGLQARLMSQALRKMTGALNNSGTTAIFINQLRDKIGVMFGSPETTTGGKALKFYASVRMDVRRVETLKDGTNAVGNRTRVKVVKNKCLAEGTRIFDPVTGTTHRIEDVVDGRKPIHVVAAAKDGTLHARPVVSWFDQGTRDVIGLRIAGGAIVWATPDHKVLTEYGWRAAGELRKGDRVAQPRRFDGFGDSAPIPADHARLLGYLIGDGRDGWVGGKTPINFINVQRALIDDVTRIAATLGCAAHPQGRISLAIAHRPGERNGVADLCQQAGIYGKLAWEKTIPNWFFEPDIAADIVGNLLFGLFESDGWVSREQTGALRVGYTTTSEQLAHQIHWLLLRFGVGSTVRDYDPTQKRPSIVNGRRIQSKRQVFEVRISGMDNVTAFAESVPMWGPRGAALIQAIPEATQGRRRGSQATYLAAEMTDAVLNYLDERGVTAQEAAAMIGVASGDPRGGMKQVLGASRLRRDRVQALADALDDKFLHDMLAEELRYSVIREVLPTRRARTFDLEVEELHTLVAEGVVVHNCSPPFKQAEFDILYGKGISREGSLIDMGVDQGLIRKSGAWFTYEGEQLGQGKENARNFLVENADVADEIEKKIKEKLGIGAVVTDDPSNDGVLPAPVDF
# Mtb hypoxia rep: inhibitors of hypoxia-regulated fluorescent reporter in Mycobacterium tuberculosis | M. tuberculosis hypoxia-regulated fluorescent reporter, fluorescence | fluorescence inhibition, % (test concentration not listed) | hit rate 0.1% among 300,000 | AID 1159583; in the data active means fluorescence inhibition mostly above about 23%, no sharp cut-off; inactive means mostly below about 17%
# PfHsp40 yeast: compounds rescuing yeast from Plasmodium falciparum HSP40 toxicity; S. cerevisiae expressing PfHsp40, growth rescue, ATP luminescence; hit rate 0.68% among 340,000; growth rescue, % at 12.5 µM; AID 504582; in the data active means growth rescue above about 28%, passing the limit was not always enough; inconclusive means no clear call, values can overlap the other calls;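 further: yeast W303a lacking pdr1 and pdr3 grown in galactose medium; growth measured after three days at 30 °C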
# Mtb bLac sens: beta-lactam sensitization of Mtb H37Rv; inhibition, % at 25 µM; M. tuberculosis H37Rv growth with meropenem, percent inhibition; hit rate 0.27% among 330,000; call rule not given here;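 further: growth measured after seven days incubation then overnight dye step; 0% = bacteria only wells and 100% = bacteria with antibiotic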
# Starred values were filed as active, the others as inactive; ? = inconclusive; . = not tested or not shown; ! = a repeat was not active. Hits are enriched below; roughly 1.7% of the tested compounds scored in any of these assays.
SMILES,CCHF vOTU inh,RecA intein inh,Mtb hypoxia rep,PfHsp40 yeast,Mtb bLac sens
CCC(=O)Nc1c(C)nn(-c2ccc(C)c(C)c2)c1C,1.2,-3.7,-9.0,0.1,3.7
O=C(Nc1ccccc1Cl)C(Cl)C(=O)c1ccccc1 (stereo unspecified),14.4,.,4.6,-1.4,.
CC(C)Oc1ccccc1-c1cc(C(=O)NN=Cc2cccnc2)c2ccccc2n1,.,.,-2.4,.,.
COc1ccc(CN(C)C(=O)COC(=O)c2cc([N+](=O)[O-])ccc2N2CCCC2)c(OC)c1OC,5.2,.,21.8*,0.1,-2.6
N#Cc1nc(-c2cccs2)oc1NCCc1ccccc1,-199.7,10.8,.,105.7*,85.9
O=C(O)C1CCCCC1C(=O)Nc1ccc(S(=O)(=O)N2CCCC2)cc1 (stereo unspecified),-2.4,-2.6,5.5,116.0*,-4.3
O=S(=O)(N1CCCCC1)n1nnc2ccccc21,-10.8,-1.8,6.9,39.2*,1.8
CC(C)(O)CCCC(C)(O)c1ccc(C(=O)O)cc1O (stereo unspecified),-2.5,.,.,54.9*,-6.6
Nc1nc(CCl)nc(Nc2ccc3ccccc3c2)n1,9.6,46.2*,19.0,0.4,.
Cn1c(-c2c(N)n(C3CCCC3)c3nc4ccccc4nc23)nc2ccccc21,-4.0,-7.4,-1.7,489.5*,99.3
CC(=N/N=C1/NC(=O)C(CC(=O)Nc2ccc(C)c(Cl)c2)S1)C(C)C (stereo unspecified),.,.,-4.4,.,.
Cn1cnc([N+](=O)[O-])c1Sc1ccc(C(C)(C)C)cc1,11.9,31.3*,8.0,0.5,43.4
C/C(=N\NC(=S)NCCc1ccccc1)c1ccc(C)cc1,8.8,-2.3,.,30.3*,0.1
Cc1ccc(OCC(O)CN2C(=O)NC(C)(C)C2=O)cc1 (stereo unspecified),2.0,1.4,.,53.0*,-1.1
CCCCCCC[C@@H](C/C=C/CCC(=O)N(C)C/C(=C/Cl)C/C(=C\C(=O)N1CC(OC)=CC1=O)OC)OC,12.4,.,-3.5,36.5*,-9.5
COc1ccc(C(=O)Nc2nc(C)c3cc4c(cc3n2)OCO4)cc1,3.1,-1.4,37.6*,-0.8,7.1
CCn1c(=O)c(C(=O)NCCc2ccc(OC)c(OC)c2)c(O)c2ccccc21,-0.7,4.2,-7.3,10.2,?
Cc1ccc(C(C)(C)C)cc1S(=O)(=O)Nc1ncnc2sccc12,10.5,.,0.1,250.9*,-2.1
Cc1nc2c(cc1C(=O)NN=Cc1ccc(O)c(O)c1)c(=O)n(C)c(=O)n2C,.,.,11.6,.,.
O=[N+]([O-])c1cc(Cl)cc(C=NNC(=S)Nc2ccc(S(=O)(=O)N3CCOCC3)cc2)c1O,.,.,19.6,.,.
CCOC(=O)c1ccc(N2C(=O)CC(N3CCCC(C)C3)C2=O)cc1 (stereo unspecified),-26.5,2.0,-4.4,584.6*,-3.5
CCC(C(=O)OC)n1cnc2scc(-c3ccc(C)c(C)c3)c2c1=O (stereo unspecified),2.6,2.9,10.4,166.4*,-3.3
CCCCCCCC/C=C\CCCCCCCC(=O)NCCO,4.5,.,.,67.1*,0.7
Cc1ccccc1NC(=O)CN1C(=O)NC(C)(c2ccc3c(c2)OCO3)C1=O (stereo unspecified),-7.7,0.2,25.8,35.3*,-3.4
C=CC1c2ccccc2N(S(=O)(=O)c2ccc(C)cc2)C(c2ccccc2)C1(C#N)C#N (stereo unspecified),.,.,-1.4,.,.
SMILES,CCHF vOTU inh,RecA intein inh,Mtb hypoxia rep,PfHsp40 yeast,Mtb bLac sens
CC1=CC(=O)C=C(C)C1=NOS(=O)(=O)c1ccccc1,3.1,-0.7,.,334.8*,.
COc1cccc(NC=C2C(=O)OC3(CCCCC3)OC2=O)c1,6.8,1.2,5.1,314.0*,9.4
O=C(NCC1CCCO1)c1sc(=S)n2c1[nH]c(=O)c1ccc(C(=O)N3CCCCC3)cc12 (stereo unspecified),18.3,-74.5,35.2*,7.8,64.5
CCn1nnnc1NCc1ccc(SC)cc1,6.4,1.5,6.3,38.6*,0.8
COc1ccc(Nc2nc(N)nc(CCl)n2)cc1,-2.1,3.4,25.0,1.1,99.3
CCCc1[nH]nc2c1C(c1ccc(OC(=O)N3CCOCC3)c(OC)c1)C(C#N)=C(N)O2 (stereo unspecified),-6.3,42.2*,7.0,-1.2,3.0
Clc1ccc(OCCn2cnc3ccccc32)c(Cl)c1,7.4,4.5,8.3,28.4*,76.7
Nc1c(Cl)cc(Cl)cc1C(=O)OCC(=O)NC1CC1,-105.6,-2.1,10.4,124.4*,0.0
Cc1ccc2c(c1)C1C(CO2)C(c2ccccc2)[C@]2(C)C(=O)Nc3ccccc3C(=O)N12 (stereo partly specified),.,.,9.9,.,.
CC(NC(=O)COC(=O)/C=C/c1ccc(Cl)cc1)c1ccccc1 (stereo unspecified),-0.1,2.0,-6.4,31.5*,0.2
CC(=O)OC[C@]1(OC(C)=O)C[C@@]23CCC4[C@@](C)(CCC[C@@]4(C)C(=O)O)C2CCC1C3 (stereo partly specified),.,.,4.8,.,.
CN(C)Cc1c(C(=O)NN=Cc2cccs2)nnn1-c1nonc1N,.,.,4.8,.,.
COc1cc(CN(C)C(=O)C2CCN(S(=O)(=O)c3cccs3)CC2)ccc1OC(F)F,-12.5,.,1.1,0.0,.
Cc1nnc(NC(=O)CSc2ccc(-c3ccccn3)nn2)s1,.,-1.5,67.6*,.,2.0
CCOc1cc(/C=C2\SC(=S)N(NS(=O)(=O)c3ccc(C)cc3)C2=O)ccc1O,13.9,4.0,5.5,59.2*,-7.9
CCOc1cc(/C=C2\C(=N)N3N=C(N4CCCCC4)SC3=NC2=O)ccc1OC(=O)c1ccco1,2.9,34.5*,-0.6,-2.1,73.5
CCN(CC(=O)NCc1cccs1)C(=O)CCCOc1ccccc1,3.1,.,1.5,1.3,0.6
O=C(O)CCC(=NNc1ccc([N+](=O)[O-])cc1)c1ccccc1,.,.,3.4,.,.
Cc1ccc(S(=O)(=O)Nc2ccc3c(c2)C(=O)N(C(C)CO)CC(C)C(CN(C)Cc2ccc(-c4ccccc4)cc2)O3)cc1 (stereo unspecified),.,.,1.7,.,.
Cc1cc(C(=O)NN=Cc2ccccc2[N+](=O)[O-])c(C)o1,.,.,8.4,.,.
CN(C)c1ccc(/C=C/c2ccc3ccccc3[n+]2C)cc1,3.7,-0.2,10.8,52.6*,64.9
CCN(Cc1ccccc1)S(=O)(=O)c1ccc(C(=O)Nc2nnc(C)o2)cc1,23.9,2.2,1.3,12.8,84.5
CCCOc1ccc(N2C(=O)CC(N3CCOCC3)C2=O)cc1 (stereo unspecified),-7.4,0.1,5.0,1.6,-0.3
COCCCNC(=O)/C(C#N)=C/c1cccc(NC(=O)c2ccccc2Cl)c1,-10.8,5.9,.,0.5,-3.0
Cc1ccc(C(O)(C(=O)NNc2ccc3ccccc3n2)c2ccc(C)cc2)cc1,12.2,-2.2,1.5,74.6*!,52.2
SMILES,CCHF vOTU inh,RecA intein inh,Mtb hypoxia rep,PfHsp40 yeast,Mtb bLac sens
Cc1cc(NS(=O)(=O)c2ccc(NC(=O)NC3CCCCC3)cc2)no1,5.3,-0.2,10.9,1.2,-2.9
CCOC(=O)C1C2COc3ccc(C)cc3C2N2C(=O)c3cc(F)ccc3NC(=O)[C@@]12C (stereo partly specified),.,.,15.5,.,.
COc1ccc(C=Cc2onc(C)c2S(=O)(=O)N2CCC(C(=O)NCCC(C)C)CC2)cc1,.,.,-9.5,.,.
CCCNC1C(=O)N2C(C(=O)OCCC)=C(C)CSC12 (stereo unspecified),.,.,-9.2,.,.
Cc1ccc2nc(Cc3ccc(N)cc3)[nH]c2c1,8.6,-1.2,19.2,0.8,-5.0
CCC(ONc1ccccc1C(F)(F)F)(C(=O)NN(C)C)c1ccccc1 (stereo unspecified),8.1,.,14.8,54.1*,28.5
O=C1NCCCC1C(=O)NN=Cc1ccccc1O (stereo unspecified),.,.,-1.8,.,.
